High-throughput results: PubChem BioAssay, National Center for Advancing Translational Sciences (NCATS)
Hsp90 Hop PPI – changes Hsp90-Hop TPR2A binding signal, up or down; AlphaScreen TPR2A-His6 binding biotin-Hsp90 C-terminal peptide; Potency, µM (highest dose often 57 µM), for the others: at the highest dose activity change, negative = inhibition; 71,000 tested, 0.44% active; AID 595; active = well fitted curve in either direction with a large enough effect; inconclusive = small, poorly fitted or top-dose-only effect, or another doubt; also: potency is read from the fitted curve at half-maximal effect; % is scaled to controls: 0 for no effect and ±100 for the full control effect
YjeE inh – inhibitors of E. coli YjeE (TsaE). P0AF67. Potency, µM. 71,000 tested, 0.05% active. purified YjeE enzyme, qHTS inhibition assay. AID 605
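Fluorescence polarization of a BODIPY Texas Red–ADP probe (2 uM) bound to purified YjeE (10 uM) was read after 15 min room-temperature incubation with compounds. Loss of polarization marks inhibitors; ADP serves as titrated control.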
GBA activity – alters purified human glucocerebrosidase activity; AID 360; 48,000 tested, 1.1% active; Potency, µM; purified enzyme, resorufin glucoside fluorescence (screen aimed at inhibitors), 20 min; in the data active = potency below about 15 µM; inconclusive = mostly about 16 µM to 33 µM;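 also: potency is read from the fitted curve at half-maximal effect; the screen sought inhibitors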
Target sequence (P04062 whole entry, looked up): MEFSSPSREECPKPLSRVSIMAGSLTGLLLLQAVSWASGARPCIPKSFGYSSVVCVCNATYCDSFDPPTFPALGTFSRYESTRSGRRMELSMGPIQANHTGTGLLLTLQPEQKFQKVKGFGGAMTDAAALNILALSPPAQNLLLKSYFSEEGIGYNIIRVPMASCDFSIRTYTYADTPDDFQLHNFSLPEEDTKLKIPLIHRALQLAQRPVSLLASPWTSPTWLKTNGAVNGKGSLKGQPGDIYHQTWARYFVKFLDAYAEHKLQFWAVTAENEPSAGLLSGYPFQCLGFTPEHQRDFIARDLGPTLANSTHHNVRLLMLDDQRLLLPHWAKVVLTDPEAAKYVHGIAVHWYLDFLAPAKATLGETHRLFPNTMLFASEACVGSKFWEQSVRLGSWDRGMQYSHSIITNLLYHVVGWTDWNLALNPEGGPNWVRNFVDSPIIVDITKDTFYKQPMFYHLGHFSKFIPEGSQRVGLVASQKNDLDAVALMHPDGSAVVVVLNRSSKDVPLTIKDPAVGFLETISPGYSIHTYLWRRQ
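Compounds titrated against 0.2 nM normal enzyme, 30 uM resorufin beta-D-glucopyranoside substrate, citrate/phosphate buffer with taurocholate and tween-20, pH 5.9. Reaction ran 20 min at room temperature; fluorescence (Ex 548/Em 600) gave AC50.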
BRCT PPI red – inhibitors of human BRCA1 BRCT-phosphoprotein interaction (red fluorophore); BRCT-phosphopeptide binding, red fluorescence polarization; Potency, µM (series often up to 76.9 µM), without a hit: top-dose activity change, negative = inhibition, most hits filed as inhibitors; 75,000 tested, 0.03% active; also: % is scaled to controls: 0 for no effect and ±100 for the full control effect
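Rhodamine-labelled pBACH1 10-mer (100 nM) bound to BRCT domain (100 nM) at pH 7.3; compounds incubated 12 min room temperature, polarization read. Free peptide defines full inhibition; unlabelled decapeptide titrated as control.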
BRCT PPI green – BRCA1 BRCT-phosphoprotein interaction inhibition | AID 875 | P38398 | BRCA1 BRCT-phosphopeptide binding, green fluorescence polarization | 75,000 tested, 0.05% active | Potency, µM (top dose mostly 76.9 µM), for the others: at the highest dose activity change, negative = inhibition, usual class: inhibitors;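 also: potency is read from the fitted curve at half-maximal effect; plate controls were peptide without protein for full effect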
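Compounds were incubated for 12 min at room temperature with a complex of 100 nM fluorescein-tagged pBACH1 decapeptide and 250 nM His-tagged BRCT protein. Buffer was phosphate pH 7.3 with EDTA, DTT and Tween 20. Disruption of binding lowers the polarization signal.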
Pol III holo inh – DNA polymerase III holoenzyme inhibition | 71,000 tested, 0.25% active | reconstituted DNA polymerase III holoenzyme replication, biochemical | Potency, µM (titrated, usually from 57.1 µM), inactives show at the highest dose activity change, negative = inhibition; also: potency is read from the fitted curve at half-maximal effect; % is scaled to controls: 0 for no effect and ±100 for the full control effect
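Reconstituted *E. coli* holoenzyme (0.35 nM Pol III, 1 nM beta, 154 nM SSB, 2 nM primase) was preincubated with compound for 15 min at RT. Synthesis on 1.4 nM ssM13Gori ran 35 min, then was stopped with PicoGreen/EDTA and read as dsDNA fluorescence.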
* = called active by the depositor; i = inactive; u = inconclusive; x = no result shown; [ ] = another dose, or the depositor's remark. Sampled rows, rich in hits. Any-hit rate of the full collection: about 1.2%. Unless noted, calls follow the shape of the dose curve; as a rule, active = well fitted curve in the direction sought with a large enough effect; inconclusive = small, poorly fitted or top-dose-only effect, or another doubt; inactive = no such curve, though single readings can be large; an effect the other way counts as inactive or inconclusive.

SMILES	Hsp90 Hop PPI	YjeE inh	GBA activity	BRCT PPI red	BRCT PPI green	Pol III holo inh
OCCN(CCO)c1nc(N2CCCCC2)c2nc(N(CCO)CCO)nc(N3CCCCC3)c2n1	-1.6%	i	x	-3.0%	39.8µM*	31.1%
O=C1OC(O)C(C(Cl)Cl)=C1Cl (stereo unspecified)	2.8%	i	x	-0.1%	-0.5%	-13.1%
CS(=O)(=O)Nc1cccc(-c2ccc3ncnc(NCCN4CCOCC4)c3c2)c1	0.7%	i	x	2.1%	0.6%	-6.1%
CCCCNC(=O)[C@@H]1Cc2ccccc2N1C(=O)[C@H](N)CC	-7.0%	i	x	-2.5%	-2.5%	-5.3%
N#Cc1c(N2CCCC2)nc(N)c2c(N)nc(N3CCCC3)cc12	25.1µM*	i	x	-4.4%	4.6%	0.0%
CCOC(=O)[C@]1(C(NC(=O)OC)c2ccco2)CCCC1=O (stereo partly specified)	x	x	x	-0.1%[15.4 µM]	-1.0%[15.4 µM]	x
CN1CCc2nc(SCCOc3ccccc3)c(C#N)cc2C1	-10.3%	i	10.4*	-3.5%	-4.9%	-14.2%
COc1cccc(C(=O)Nc2ccc3nc(N4CCN(c5ncccn5)CC4)cc(C)c3c2)c1OC	u	i	8.68*	0.4%	2.7%	-14.1%
CCCCCn1c(N)c(C#N)c2nc3ccccc3nc21	25.6%	i	2.68*	-1.5%	0.7%	-17.0%
O=c1oc2c(O)c(O)cc3c(=O)oc4c(O)c(O)cc1c4c23	31.6µM*	i	x	-4.8%	-10.4%	0.00501µM*
CCN(CC)C[C@@H]1CCCCN1CC(=O)N1c2ccccc2C(=O)Nc2cccnc21	-4.4%	i	x	-0.9%	-1.5%	-2.9%
O=S(=O)(c1cccc(C(F)(F)F)c1)N(CCCN1CCOCC1)Cc1cccs1	0.9%	i	10.9*	0.5%	-1.7%	-2.6%
COc1ccc(N2CCN(Cc3cc(=O)oc4cc(C)c(Cl)cc34)CC2)cc1	-5.7%	i	5.27*	0.2%	-1.3%	6.2%
O=C1c2cc([N+](=O)[O-])ccc2-c2ccc3c4ccc5c6c(ccc(c7ccc1c2c73)c64)C(=O)c1cc([N+](=O)[O-])ccc1-5	u	i	x	-7.3%[15.4 µM]	-3.5%[15.4 µM]	3.98µM*
N=c1c2c(-c3ccccc3)c(-c3ccccc3)oc2ncn1CCN1CCOCC1	u	i	>76.9	-1.1%	1.6%	-10.1%
CNc1ccnc(-c2ccccc2C(F)(F)F)n1	2.5%	i	x	-0.3%	-1.6%	-4.6%
O=C(c1ccco1)N1CCC2(CC1)CCN(c1cccc(-c3ccccc3)c1)CC2	u	i	x	-2.6%	-0.4%	-4.8%
O=C(Nc1cccc(Cl)c1)N(CCCN1CCOCC1)Cc1ccccc1F	1.4%	i	11.4*	-0.3%	1.8%	-9.0%
CC(=O)Nc1ccc(S(=O)(=O)Nc2cccc(-c3nc4cc(C)ccc4o3)c2)cc1	-2.3%	i	7.86*	-2.1%	-2.3%	-1.4%
CCN1CCN(c2cc(C)c3cc(NC(=O)c4cncc(Br)c4)ccc3n2)CC1	-9.6%	i	3.7*	-0.9%	-2.2%	-5.4%
Cn1c(N2CCOCC2)nc(-c2ccccc2)c1-c1ccccc1	-7.0%	i	8.58*	-0.9%	-2.0%	5.8%
O=C(NCC1CCCO1)c1cc(-c2ccco2)nc2ccccc12 (stereo unspecified)	-1.6%	i	>76.9	-0.2%	-2.7%	31.6µM*
COc1cc2cc3c4cc(OC)c(OC)cc4cc[n+]3c(C)c2cc1OC	u	i	x	-0.9%	-1.1%[3.08 µM]	12.6µM*
C=C1C[C@@]23C[C@@]1(O)CC[C@@H]2[C@]12C=C[C@@H](O)[C@](C)(C(=O)O1)[C@@H]2[C@@H]3C(=O)O	x	x	x	-0.8%	0.0%	x
CCOC(=O)CC(=O)CSc1nc2ccc(C)cc2cc1C#N	-1.3%	i	12.7*	0.0%	23.2%	-6.8%
O=C(Nc1ccc(Cl)cc1)c1ccncc1	u	i	x	-3.9%	-1.4%	-6.0%
COC(=O)[C@@H](NC(=O)c1cc(-c2ccccc2)nc2ccccc12)c1ccccc1	-6.0%	i	x	x	x	-4.5%
